Nrf2 ARE act – activates Nrf2 signaling | AREc32 ARE-luciferase reporter (MCF7-derived line), luminescence, 24 h | 0.31% of 410,000 active | AID 624171 | Potency, µM (doses to about 46.1 µM), for the others: at the top dose activation, most hits filed as activators; also: potency is read from the fitted curve at half-maximal effect; % of control where 0% means no effect; nearly all actives have a fitted effect of over 65% in size
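Nrf2 activation is followed as ARE-luciferase induction in the AREc32 line after one day of compound treatment; luminescence is read with Steady-Glo.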
D3 ag – D3 dopamine receptor (human) agonism | D3R DiscoveRx beta-arrestin cells, luminescence, 90 min | max activation, % | 0.58% of 410,000 active | AID 652048; in the data active = max activation above about 30%; also: 0% is about no effect
Target sequence (P35462 whole entry, looked up): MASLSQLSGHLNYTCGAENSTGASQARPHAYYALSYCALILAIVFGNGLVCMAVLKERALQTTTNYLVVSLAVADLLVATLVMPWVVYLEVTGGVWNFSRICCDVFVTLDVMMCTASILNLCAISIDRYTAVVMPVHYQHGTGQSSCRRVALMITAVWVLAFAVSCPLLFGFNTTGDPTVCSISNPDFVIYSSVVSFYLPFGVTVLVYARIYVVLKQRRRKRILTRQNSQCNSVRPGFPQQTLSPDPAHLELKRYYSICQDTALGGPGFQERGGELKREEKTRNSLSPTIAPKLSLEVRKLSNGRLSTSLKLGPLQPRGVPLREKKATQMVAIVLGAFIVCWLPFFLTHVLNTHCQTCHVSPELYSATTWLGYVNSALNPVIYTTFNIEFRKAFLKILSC
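Cells at 1500/well, incubated overnight, then treated with pinned compounds (dopamine as control) for 90 min at 37 degrees C. DiscoveRx reagent added for 30 - 60 minutes at room temperature; luminescence read.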
Glioma ERSR ind – ER stress response induction in glioma; U87-MG GRP78 promoter luciferase reporter, 16 h; Potency, µM, for the others: at the top dose activation, usual class: activators; 0.02% of 420,000 active; AID 602332; also: potency is read from the fitted curve at half-maximal effect; series mostly up to about 76 µM; % of control where 0% means no effect; nearly all actives have a fitted effect of over 35% in size
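ERSR induction read as luciferase luminescence (Bright-Glo, 10 min at room temperature) in stably transfected human U87-MG glioma cells exposed to compounds for 16 h, using GRP78 as sensor.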
D3 antag – D3 dopamine receptor (human) antagonism; P35462; D3R cells, DiscoveRx beta-arrestin luminescence, antagonist mode; hits give low values; max response, negative = inhibition, %; 2.5% of 360,000 active; in the data active = max response below about -50%; inconclusive = no clear call, values can overlap the other calls; also: % is scaled to controls: 0 for no effect and ±100 for the full control effect
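Cells expressing the human receptor were seeded at 1500 cells/well, incubated overnight at 37 degrees C in 5% CO2, then exposed to library compounds with dopamine controls for 90 minutes at 37 degrees C before luminescent detection.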
* = called active by the depositor; ? = inconclusive; . = not tested or not shown; ! = a repeat was not active; [ ] = remark or other dose. In the library only some 3% were active in any assay of this set; here they are far more common. Unless noted, calls follow the shape of the dose curve; as a rule, active = well fitted curve in the direction sought with a large enough effect; inconclusive = small, poorly fitted or top-dose-only effect, or another doubt; inactive = no such curve, though single readings can be large; an effect the other way counts as inactive or inconclusive.

SMILES | Nrf2 ARE act | D3 ag | Glioma ERSR ind | D3 antag
O=[N+]([O-])c1ccccc1S(=O)(=O)N1CCN(C2CCN(Cc3ccccc3)CC2)CC1 | 1.5% | -38.3 | -0.7% | -76.5*
CC[N+](CC)(CC)c1ccc(/C=C/c2ccc3ccccc3n2)cc1 | . | . | -8.2% | .
Cc1ccc(C2CC(c3ccco3)n3ncnc3N2)cc1 (configuration not stated) | 0.7% | -6.8 | -2.1% | -5.3
CCn1c(=O)cc(SCC(=O)NCCCN2CCN(c3ccccc3F)CC2)c2ccccc21 | 5.7% | -33.4 | -1.0% | -81.5*
Cc1oc(-c2cccc(Cl)c2)nc1CN1CCC(C(=O)N2CCN(c3ccccc3F)CC2)CC1 | 3.6% | -12.2 | -2.8% | -63.1*
C[C@H]1[C@@H](OC(=O)CCC(=O)O)OC2OC3(C)CC[C@H]4[C@H](C)CC[C@@H]1[C@@]24OO3 (some centres not stated) | . | . | -2.0% | .
Cc1c(C(=O)NCCN2CCC(c3ccccc3)CC2)cnn1-c1nccc(-c2cccs2)n1 | . | . | -2.8% | .
CCSC(=O)N1CCN(/[N+]([O-])=N/Oc2ccc([N+](=O)[O-])cc2[N+](=O)[O-])CC1 | . | . | -11.3% | .
S=C(Nc1cccc(Cl)c1Cl)NC1CCN(Cc2ccccc2)CC1 | 2.7% | -20.2 | -5.1% | -90.2*
Cc1ccc(CN2C(=O)C(CC(C)C)Nc3ncnc(N4CCN(c5ccccc5)CC4)c32)cc1 (configuration not stated) | 5.9% | -13.5 | -0.8% | -54.6*!
O=C1C(=O)C(c2cc(O)c(O)c(O)c2)Oc2cc(O)cc(O)c21 (configuration not stated) | . | . | -0.8% | .
Cc1cc(NC(=O)CN2CCCC(C)C2)no1 (configuration not stated) | -0.3% | 3.5 | -3.1% | 8.3
CCOc1ccc(N=C2NC(=O)S/C2=C\c2ccc(N(C)C)cc2)cc1 | 0.3% | -10.6 | 3.8% | -69.3*
COc1ccc(C(=O)NC2CC3CCCC(C2)N3Cc2ccccc2)cc1 (configuration not stated) | 0.0%[9.22 µM] | -21.3 | -0.4% | -108.4*
Cn1c(=O)oc2cc(S(=O)(=O)NCCN3CCN(c4ccccc4F)CC3)ccc21 | -0.7% | 11.1 | -2.5% | -54.5*
CC(C)Cn1nc(NS(=O)(=O)c2ccccc2)c2cc3ccccc3nc21 | -0.4% | -11.6 | -2.6% | ?
CC1(C)C2CCC1(CS(=O)(=O)N1CCC(C(N)=O)CC1)C(=O)C2 (configuration not stated) | -0.7% | 0.6 | -4.1% | 0.6
COc1ccc(C(C)(NC(C)=O)c2nc(-c3ccccc3OC)cs2)cc1 (configuration not stated) | -0.9% | -3.5 | -2.3% | -88.4*
C#CCNC(=O)C1=C[C@@H](c2ccc(Br)cc2)[C@H](CCCO)[C@@H](OCC)O1 | 0.0% | -3.1 | -4.0% | 23.9
COc1cc2nc(N3CCCN(C)CC3)nc(OC3CCN(C)CC3)c2cc1OC | . | . | -5.0% | .
O=C(NCCN1CCC(n2c(=O)[nH]c3ccccc32)CC1)c1ccc(F)cc1F | -0.7% | -14.1 | . | -108.9*
CN(C)S(=O)(=O)c1cc(NC(=O)CN2CCN(c3ccc(O)cc3)CC2)ccc1Cl | 0.1% | 25.6 | -4.6% | 13.5
CCCCNCC(O)(c1ccc(Cl)cc1)c1ccc(Cl)cc1 | 2.4% | -26.5 | -5.1% | -87.2*
C(=C\c1ccnc2ccccc12)/c1ccc(N2CCNCC2)cc1 | . | . | -3.4% | .
O=C(C[n+]1csc2ccccc21)c1ccc(I)cc1 | . | . | -6.0% | .
SMILES | Nrf2 ARE act | D3 ag | Glioma ERSR ind | D3 antag
CC1(C)C[C@H](O)[C@]2(CO)[C@H](O)C[C@]3(C)C(=CCC4[C@@]5(C)CC[C@H](O)C(C)(C)C5CC[C@]43C)[C@@H]2C1 (some centres not stated) | -0.8% | -7.4 | 4.0% | -84.4*
CC1(C(=O)NS(=O)(=O)c2cccc(F)c2)CCN1C(=O)CC1CCCCC1 (configuration not stated) | 0.6% | 30.1* | -3.4% | 13.9
COC(=O)c1c(-c2ccc(Cl)cc2)noc1N1CCN(c2ccc(F)cc2)CC1 | -0.4% | 64.4* | -4.2% | .
Cn1cc(C(=O)[C@@H]2CCc3nc[nH]c3C2)c2ccccc21 | . | -10.7 | . | .
C=CCC[C@@H](Cc1ccc(F)cc1)C(=O)OC[C@H](Cc1c[nH]c2ccccc12)NC(=O)[C@@H](CC=C)CC(=O)N[C@H](CO)Cc1ccccc1 | 3.9% | 30.6* | -4.1% | 42.2
COC(=O)c1ccccc1-c1cc(C)cc2c1OC(CNC(=O)c1cnc(C)cn1)C2 (configuration not stated) | . | . | 0.5% | .
CC(C)(C)c1ccc(C(=O)CC(=O)c2cc(Cl)ccc2O)cc1 | 0.0% | -4.9 | 1.2% | -57.0*
CN=Cc1nc(-c2ccccc2)oc1O | 0.2% | -16.0 | -0.4% | -22.2
CNC(=S)NNC(=O)COc1ccccc1C | 2.2% | -21.3 | -2.7% | -19.9
CCC(c1nnnn1-c1ccc2c(c1)OCCO2)N1CCN(C/C=C/c2ccccc2)CC1 (configuration not stated) | 0.9% | 66.1* | -6.4% | -15.5
COC(=O)CNC(=O)COC(=O)/C=C/c1ccccc1[N+](=O)[O-] | 27.9% | -8.8 | -5.5% | 4.7
Cc1ccc(/C=N\NC(=O)c2csnn2)cc1 | -0.4% | -9.9 | -11.7% | -53.1*
COC(=O)c1ccc(Oc2cc(C)nc(-n3nc(C)cc3C)n2)cc1 | 0.1% | -28.2 | -6.2% | -81.7*
CC(=O)N=c1sc(S(N)(=O)=O)nn1C | 0.2% | -91.3 | -3.9% | -121.2*
O=C(/C=C/c1cccc([N+](=O)[O-])c1)Nc1ccc(NC(=O)c2cccs2)cc1 | -0.6% | -13.2 | -2.9% | ?
COc1ccc(NC(=O)c2nc(C)c(C3(C)CC(c4ccccc4)=NO3)s2)cc1 (configuration not stated) | 1.3% | -12.2 | -2.3% | -12.3
CCc1cc2c(nc1CC)CCN(CC/C(C)=N/O[C@@H]1O[C@H](COC(C)=O)[C@H](OC(C)=O)[C@H](OC(C)=O)[C@H]1OC(C)=O)C2 | . | . | -4.3% | .
Fc1ccccc1-c1ccc(/C=N/Nc2nc3ccccc3[nH]2)o1 | 11.2µM* | 1.3 | 15.6% | 48.1
Nc1nc2ncccc2cc1C(=O)NC1CCCCC1 | -0.7% | 76.9* | . | -19.6
c1coc(-c2nc3ccccc3s2)c1 | 11.2µM* | 1.5 | 2.1% | -6.8
CC(=O)Nc1ccc(C(=O)N/N=C/c2cc(Br)cc(Br)c2O)cc1 | -0.9% | 9.4 | -2.6% | 15.1
COc1cc(C#Cc2c(-c3cncn3C)n(C)c3ccc(-c4ccc(CN5CCOCC5)cc4)cc23)cc(OC)c1 | 7.8% | 56.8* | -3.5% | 132.2
CC(=O)C[C@H]1[C@H](O[C@H]2[C@H](OC(C)C(=O)N[C@@H](C)C(=O)N[C@H](CCC(=O)N[C@@H](CCCCN)C(=O)N[C@H](C)C(=O)O)C(N)=O)[C@@H](NC(=O)O)C(O)O[C@@H]2CO)O[C@H](CO)[C@@H](O)[C@@H]1O (some centres not stated) | . | . | -2.5% | .
Clc1ccc(SCc2cc(N3CCOCC3)nc(-c3ccccn3)n2)cc1 | 0.3% | -23.0 | 1.5% | -53.0*
CCOC(=O)N1CCC(NCCNC(=O)c2cccs2)CC1 | -0.6% | -8.0 | -3.4% | -77.2*
CCCNC(=O)c1ccccc1N1CCN(CCCCN2C(=O)C3CCCCN3C2=O)CC1 (configuration not stated) | 0.3% | -7.8 | 0.0% | -72.3*
COc1ccc(S(=O)(=O)N(CCO)c2ccccc2CN(C)C/C=C/c2ccc(Cl)cc2)cc1 | . | . | -5.3% | .
Cc1csc2ncnc(NC3CCN(Cc4ccccc4)CC3)c12 | 3.7% | -13.8 | -3.1% | -89.9*
C[C@@H](C(=O)Nc1ccc2ccccc2c1)[C@H]1C[C@]1(C)[C@H](NC(=O)c1cccnc1)c1ccccc1 | 8.1% | 0.3 | -3.0% | -50.1*
COCCn1c(C)cc(C(=O)CSc2cc(C)c3ccccc3n2)c1C | 2.9% | 5.2 | -1.8% | 7.1
